In the library only some 2% were active in any assay of this set; here they are far more common.
Beta cell apopt = beta cell apoptosis inhibition | INS-1E cytokine-induced death, ATP luminescence, 48 h; percent of positive-control rescue, neutral wells zero | protection from apoptosis, % (no concentration beside the values) | actives 0.8% (n = 300,000) | AID 435005;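 active means Every replicate reaches about 75%, or at least half do and their mean reaches it too, limit read from the data; inconclusive means At least half of replicates reach the limit but their mean does not; inactive means Under half of replicates reach the limit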;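 further: 0% = cytokine-treated negative control wells and 100% = positive control rescue; higher means more ATP so stronger rescue from cytokine killing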
Calb FLC = affects C. albicans growth with fluconazole | C. albicans CaCi-2 (fluconazole-resistant clinical isolate) + fluconazole, Alamar Blue growth, 48 h | growth inhibition, % (test concentration not listed) | actives 0.57% (n = 300,000) | AID 1979;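 active means growth inhibition above about 58% in most replicates, limit read from the data, passing the limit was not always enough; inconclusive means exactly half the replicates above a set limit; inactive means most replicates below a set limit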;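 further: all wells also contain fluconazole at 8 µg/ml as a sub-toxic cotreatment; 0% = median of DMSO wells and 100% = median of geldanamycin control wells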
Jurkat NFkB inh = inhibitors of the PMA/ionomycin-induced NF-kB reporter in Jurkat cells | actives 0.53% (n = 330,000) | inhibition, % at 4 µM | PMA/ionomycin-induced NF-kB luciferase reporter, luminescence | AID 435003; in the data active means inhibition above about 50%
697 NFkB inh = inhibitors of the PMA/ionomycin-induced NF-kB reporter in 697 B cells; 697 B-cell NF-kB luciferase reporter, 16 h; inhibition, % at 4 µM; actives 0.33% (n = 330,000); AID 435022; in the data active means inhibition above about 35%
Shn3 3UTR inh = inhibitors of Schnurri-3 3'UTR reporter in osteoblasts | inhibition, % at 12.5 µM | AID 588674 | Clone20 osteoblast Shn3 3'UTR firefly luciferase, 24 h | actives 0.52% (n = 360,000);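 active means mean inhibition of at least 75% with every replicate also reaching 75%; inconclusive means mean inhibition at least 75% but some replicate below; inactive means mean inhibition below 75%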;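 further: 0% = median of neutral control wells and 100% = pilot-screen positive control compound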
697 NFkB conf = lowers PMA/ionomycin-induced NF-kB signal in 697 B cells. inhibition, % at 4 µM. shares compounds with 697 NFkB inh. 697 B-cell NF-kB luciferase, 16 h. actives 35% (n = 2,000). AID 449746; in the data active means inhibition mostly above about 28%, no sharp cut-off; inactive means mostly below about 22%
The depositor's hits bear a star; i = inactive; u = inconclusive; x = no result shown.

SMILES	Beta cell apopt	Calb FLC	Jurkat NFkB inh	697 NFkB inh	Shn3 3UTR inh	697 NFkB conf
COc1cc(SC)ccc1C(=O)Nc1ccc(Br)cn1	5	-10	-87	-321	75	-452
Cc1csc(=O)n1CCC(=O)OCC(=O)c1c(N)n(CC(C)C)c(=O)n(C)c1=O	-2	4	12	16	80	x
CCOCc1nc2nc(Cl)c(Cl)nc2[nH]1	x	x	x	x	-40	x
COc1ccc(C(=O)N=c2sc3c(C)ccc(OC)c3n2C)cc1	6	0	-30	-299	-60	-337
CC[C@]1(C(=O)OC)[C@H]2C(=O)N(C)C(=O)[C@H]2[C@H]2CN=C(SCc3ccc(C#N)cc3)N21	x	x	x	0	-3	x
O=[N+]([O-])c1ccc(O)c(-c2cc(C(F)(F)F)nc(-c3ccccc3)n2)c1	119*	4	45	i	90*	-460
CCCS(=O)(=O)NC(=O)C1(C)CCN(C(=O)C2(c3ccc(Cl)cc3)CCCC2)C1 (stereo unspecified)	x	x	x	x	4	x
COCCCn1c(=O)/c(=C\c2cccc(OC)c2OC)s/c1=C(/C#N)C(=O)Nc1ccc(C(=O)O)cc1	-2	21	-3	43*	-3	37*
Cc1ccc(-c2nc(N)n(C(=O)c3ccco3)n2)cc1	-4	4	-20	36*	-3	-12
CCN(C(=O)CN1C(=O)COc2ccc(S(=O)(=O)N3CCCCCC3)cc21)c1cccc(C)c1	3	10	-19	-23	10	x
CN1c2ccccc2C(C)(C)C12CC(c1ccc(S(=O)(=O)N3CCCCC3)cc1)=NO2 (stereo unspecified)	12	2	-54	i	5	i
Cc1cc(NC(=O)c2cccc(COc3ccc(Br)cc3)c2)no1	x	8	-21	56*	6	12
CCC(C)NC(=O)c1c(N)n(/N=C/c2ccccn2)c2nc3ccccc3nc12 (stereo unspecified)	7	0	3	52*	1	44*
COc1cc(C(=O)Nc2ccc(Nc3ccccc3)cc2)cc(OC)c1OC	x	56	2	-3	9	x
COc1ccc(C(=O)N=c2nc3ccccn3s2)cc1	29	0	-83	-389	44	-282
CCCCCCN1C=CC(=C2C(=O)c3ccccc3C2=O)C=C1	18	30	-138	-125	68	x
COCCN(C(=S)Nc1ccc(C(C)C)cc1)C(C)c1cccs1 (stereo unspecified)	0	-9	-10	6	x	x
CCOC(=O)C1CCCc2c1[nH]c1ccc(Cl)cc21 (stereo unspecified)	x	6	-27	-427	11	-15
Cc1csc(=O)n1CC(=O)OC(C)C(=O)Nc1ccc(N(C)C)cc1 (stereo unspecified)	x	x	x	x	-19	x
Cc1cc2c(C)c(C)c(=O)[nH]c2cc1N	1	7	2	36*	-20	18
COc1ccc(OC)c(C2CC(=O)c3c([nH]c(C(=O)OCC4CCCO4)c3C)C2)c1 (stereo unspecified)	14	0	0	8	16	x
CC(OC(=O)C1CCCCC1)C(=O)Nc1ccc(S(N)(=O)=O)cc1 (stereo unspecified)	-5	x	-4	-9	-13	x
COc1cc(Cl)c(NS(=O)(=O)c2ccc(-c3ccc(=O)[nH]n3)o2)c(OC)c1	-2	-1	3	-12	23	x
COc1ccc(OC)c(NC(=O)c2nc(S(=O)(=O)Cc3ccccc3)ncc2Cl)c1	80*	6	49	-441	97*	-203
O=C1c2ccccc2C(=O)N1CSc1ncccn1	7	x	-7	36*	-11	-9
SMILES	Beta cell apopt	Calb FLC	Jurkat NFkB inh	697 NFkB inh	Shn3 3UTR inh	697 NFkB conf
O=C1CCCCCN1Cc1nnc(SCc2nc3ccccc3s2)n1-c1ccccn1	-3	1	-101	-130	-114	x
Cc1cc(C)n2nc(SCc3cccc(S(=O)(=O)N(C)C)c3)nc2n1	x	3	-23	-24	81	x
CC/C(=N/Nc1ccc(Cl)cc1)c1cnnc(SC)n1	-5	-8	-4	36*	3	17
O=C(Oc1ccc2ccccc2c1)c1ccco1	-7	4	4	19	-6	x
O=C(NCc1ccco1)c1ccc(COc2ccccc2[N+](=O)[O-])o1	-1	8	15	0	11	x
Cc1cc(OCC(=O)Nc2ccc(CN3CCOCC3)cc2)c2c(C)c(C)c(=O)oc2c1	-1	-3	6	38*	39	21
COc1ccc(C2=CC(c3ccc(F)cc3)n3nnnc3N2)cc1 (stereo unspecified)	-2	20	-11	-10	13	x
CCOC(=O)C1=CCN(S(=O)(=O)c2ccccc2)C1c1ccccc1 (stereo unspecified)	x	x	x	x	-14	x
Cc1ccc(O)c(-c2cc(-c3ccccc3C)[nH]n2)c1	x	6	14	-6	-21	x

From PubChem BioAssay
